Bioassay records as filed in PubChem BioAssay.
An excerpt weighted towards active compounds, which were near 21% of everything screened.
IL-1B inflam inh: inhibitors of inflammasome signaling (IL-1 beta secretion) | THP-1 LPS/ATP IL-1B secretion, AlphaLISA, 16 h; stronger effect = lower value | activity change, % at 57.5 µM | actives 4.7% (n = 360,000) | AID 743279; in the data active means activity change below about -50%; inconclusive means mostly about -30% to -49%
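THP-1 cells pretreated 1 hr with compounds (up to 57.5 uM final), then stimulated with LPS (250 ng/mL final) plus ATP (1.25 mM final); secreted IL-1B measured by AlphaLISA after 16 hr, decreased signal indicating inhibition.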
Gal4-VP16 FLuc: counter-screen for ROR gamma inhibitors: Gal4-VP16 reporter; Drosophila S2 Gal4-VP16 UAS-luciferase, luminescence, 20 h; Potency, µM (doses to about 53.6 µM), without a hit: at the top dose activity, negative = inhibition, actives largely listed as inhibitors; actives 3.5% (n = 310,000); AID 2546;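 further: Gal4-VP16 expression switched on by copper sulfate through the metallothionein promoter; potency means the concentration at half of the fitted maximal effect; nearly all actives have a fitted effect of over 50% in size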
TDP1 cell CPT: DT40-hTDP1 cell growth loss with CPT. chicken DT40 Tdp1-/-;hTDP1 cells + 20 nM CPT, ATP luminescence, 48 h. actives 12% (n = 420,000). Potency, µM (doses to about 46.2 µM), for the others: at the top dose activity change, negative = growth inhibition, hits mostly inhibitors; further: potency means the concentration at half of the fitted maximal effect; nearly all actives have a fitted effect of over 55% in size
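Cell growth measured by CellTiter-Glo luminescence after a minimum 48 h, 37 C compound exposure with 20 nM CPT in Tdp1-knockout DT40 cells stably expressing hTDP1, seeded 400/well; qHTS titration format.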
RORgamma inh: inhibitors of mouse ROR gamma transcriptional activity; Potency, µM (doses to about 53.6 µM), for the others: top-dose activity change, negative = inhibition, most hits filed as inhibitors; P51450; AID 2551; actives 5.4% (n = 310,000); Drosophila S2 Gal4-RORgamma UAS-luciferase reporter, 20 h; further: potency means the concentration at half of the fitted maximal effect; nearly all actives have a fitted effect of over 60% in size
Target sequence (P51450 whole entry, looked up, the tested form may be a part): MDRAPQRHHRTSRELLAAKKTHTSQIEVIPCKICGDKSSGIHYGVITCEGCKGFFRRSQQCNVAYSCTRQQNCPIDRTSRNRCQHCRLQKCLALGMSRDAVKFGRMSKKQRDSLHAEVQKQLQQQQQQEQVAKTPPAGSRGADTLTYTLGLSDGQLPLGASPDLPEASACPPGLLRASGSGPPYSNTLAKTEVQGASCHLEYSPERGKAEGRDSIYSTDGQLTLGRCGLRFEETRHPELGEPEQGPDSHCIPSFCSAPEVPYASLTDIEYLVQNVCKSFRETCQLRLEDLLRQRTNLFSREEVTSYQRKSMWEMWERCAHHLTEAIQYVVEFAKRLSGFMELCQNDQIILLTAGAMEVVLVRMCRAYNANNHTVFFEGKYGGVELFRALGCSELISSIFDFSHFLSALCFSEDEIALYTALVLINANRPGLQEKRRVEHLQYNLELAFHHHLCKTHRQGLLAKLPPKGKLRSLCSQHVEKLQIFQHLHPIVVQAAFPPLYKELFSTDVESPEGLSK
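Drosophila Schneider cells stably carrying a metallothionein-driven Gal4 DBD–ROR gamma fusion and a UAS-Photinus luciferase reporter were exposed to compound for 1 hr, then induced with copper sulfate (700 uM final) for 20 hr at ambient temperature before luminescence reading.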
ELG1 repair inh: inhibitors of ELG1-dependent DNA repair in HEK293T cells; actives 2.3% (n = 330,000); HEK293T ELG1-luciferase reporter, luminescence, 16 h; DNA damage induced by 5-fluorouridine; Potency, µM (highest dose often 46.1 µM), inactives show at the top dose activity change, negative = inhibition, hits mostly inhibitors; further: potency means the concentration at half of the fitted maximal effect; nearly all actives have a fitted effect of over 55% in size
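Step one: seed 2,000 cells per well. Step two: pin-transfer compound or DMSO alongside 5-fluorouridine. Step three: incubate 16 hr, 37 °C, 5% CO2. Step four: add ONE-Glo, wait 30 min, read luminescence.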
DT40 TDP1 no CPT: qHTS for Inhibitors of human tyrosyl-DNA phosphodiesterase 1 (TDP1): qHTS in cells in absence of CPT; actives 15% (n = 420,000); Potency, µM (doses to about 46.2 µM), for the others: at the top dose activity change, negative = growth inhibition, actives largely listed as inhibitors; DT40 Tdp1-/- hTDP1 cells, no CPT, ATP luminescence, 48 h; AID 686978, 2013; further: potency means the concentration at half of the fitted maximal effect; nearly all actives have a fitted effect of over 55% in size
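Camptothecin absent (DMSO only). Human TDP1-complemented DT40 knockout cells, 400 cells/well, 37 °C for minimum 48 hr; ATP measured via CellTiter-Glo, 30 min dark incubation, luminescence.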
* = called active by the depositor; ? = inconclusive; . = no result shown; [ ] = dose if it differs, or a comment. Unless noted, the call rests on the fitted dose curve; in most records, active means well fitted curve in the direction sought with a large enough effect; inconclusive means small, poorly fitted or top-dose-only effect, or another doubt; inactive means no such curve, though single readings can be large; an effect the other way counts as inactive or inconclusive. On the % scale 0 is the no-effect control and ±100 the full control effect.

SMILES	IL-1B inflam inh	Gal4-VP16 FLuc	TDP1 cell CPT	RORgamma inh	ELG1 repair inh	DT40 TDP1 no CPT
CCN1CCN(C(=O)c2cc3c(-c4ccc(Cl)cc4)nn(C)c3s2)CC1	?	-15.7%	?	9.3%	-19.6%	?
CN(C(=O)CSc1nncc2ccccc12)c1ccccc1	-86.6*	.	-2.4%	.	4.2%	-29.1%
CCOc1cc(/C=N/N=C(\N)c2nonc2N)cc(Br)c1OCc1cccc2ccccc12	3.2	?	23.1µM*	12.6µM*	4.4%	13µM*
Cc1ccccc1C(=O)N1CCN(c2ccc(NC(=O)c3ccc4c(c3)OCO4)cc2)CC1	-131.5*	-5.5%	13µM*	?	5.8µM*	13µM*
CCOC(=O)C(C)N1N=C(/C=C/c2ccc(OC)cc2)CCC1=O (stereo not drawn)	4.0	-6.6%	?	6.6%	-7.8%	13µM*
O=C(NC1CCSc2ccccc21)c1cccc(S(=O)(=O)N2CCOCC2)c1 (stereo not drawn)	0.6	.	-24.0%	.	14.9%	-9.2%
NS(=O)(=O)c1cccc(NS(=O)(=O)c2ccc3ccccc3c2)c1	29.0	-0.1%	-7.3%	?	9.3%	-11.3%
CCc1nn(-c2ccccc2)c(=S)c2ccccc12	2.2	3.1%[10 µM]	-15.6%	-28.4%	12.3%	?
CC1CCC2C(=O)N(c3ccc(Cc4ccncc4)cc3)C(=O)C2C1 (stereo not drawn)	0.0	6.31µM*	5.8µM*	11.2µM*	?	10.3µM*
COc1ccccc1N1C(=O)C(Cl)=C(Nc2ccccc2O)C1=O	28.6	5.9%	?	-3.8%	-3.6%	?
CCOC(=O)c1c(NC(=O)c2nc(S(C)(=O)=O)ncc2Cl)sc(C(C)=O)c1C	.	.	0.581µM*	.	.	0.92µM*
COC(=O)C[C@H]1CC[C@@H](NC(=O)Nc2ccc(C(F)(F)F)cc2)[C@@H](CO)O1	2.8	.	22.2%	.	.	1.0%
CC1CCCC(C)N1C(=O)COC(=O)c1ccc(O)cc1 (stereo not drawn)	0.0	-9.4%	-8.7%	21.5%	21.2%	-7.1%
Cc1ccc(S(=O)(=O)N2CCN(C(=O)Cn3c(=O)oc4ccccc43)CC2)c(C)c1	2.2	.	-14.2%	.	-6.2%	-1.5%
Cc1nc(N2CCN(c3ccccn3)CC2)c2c(C)c(C(=O)Nc3ccc(Br)cc3C)sc2n1	-24.2	13.0%	16.4µM*	-4.1%	?	?
C1=C(c2ccc(-c3ccccc3)cc2)Nc2ncnn2C1c1ccco1 (stereo not drawn)	40.6	?	20.6µM*	11.2µM*	?	16.4µM*
C/C(=N\NC(=O)c1ccc(C)cc1)c1c(C)[nH]n(-c2ccccc2)c1=O	129.7	1.58µM*	4.61µM*	1.26µM*	?	4.11µM*
CCOC(=O)C1CCCN(C(=O)c2ccc(-c3ccc([N+](=O)[O-])cc3)o2)C1 (stereo not drawn)	-22.4	.	11.6µM*	.	-9.3%	11.6µM*
O=C1Nc2ccccc2-n2nnnc2C1N1CCN(c2ccccn2)CC1 (stereo not drawn)	-0.6	.	0.1%	.	.	-10.2%
COc1ccc(-c2noc(C3CCCN(C(=O)c4ccccc4OC)C3)n2)cc1OC (stereo not drawn)	-9.5	5.5%	?	18.2%	?	?
Cc1ccccc1Cn1nc(C)c(NC(=O)c2cc(CC(C)C)on2)c1C	-16.3	?	?	?	25.9µM*	?
Cc1ccc(C(=S)N2CCCCCC2)cc1	13.4	?	16.4µM*	?	-8.1%	23.1µM*
COc1ccc(Nc2oc(/C=C/c3cccc(OC)c3)nc2C#N)cc1	.	.	18.4µM*	.	.	?
O=C1CC(c2ccccc2)Oc2cc(O)cc(O)c21 (stereo not drawn)	-3.5	21.7%	-20.0%	-5.3%	?	-26.1%
CCC(C)c1ccc(NC(=S)NCCn2cc(Br)cn2)cc1 (stereo not drawn)	-52.3*	11.2µM*	20.6µM*	2.24µM*	-3.8%	14.6µM*
SMILES	IL-1B inflam inh	Gal4-VP16 FLuc	TDP1 cell CPT	RORgamma inh	ELG1 repair inh	DT40 TDP1 no CPT
CCOC(=O)c1sc(NC(=O)C2CC(=O)N(c3ccc(OCC)cc3)C2)nc1C (stereo not drawn)	18.4	6.4%	0.2%	3.4%	-14.6%	-0.3%
COc1ccc(OC)c(CNC(=O)c2cnc(N(C)C)nc2)c1	.	.	-3.7%	.	.	5.4%
COC(=O)[C@@]12C[C@@H](CC(=O)N3CCOCC3)C(=O)N(Cc3ccccc3)C1=CCC(C)(C)C2	22.8	.	-6.9%	.	.	?
CC1=C(C(=O)Nc2cccc(C(F)(F)F)c2)C2(CCN(C(C)C)CC2)OC1=O	.	.	-14.7%	.	.	-29.0%
Cc1ncc([N+](=O)[O-])n1CC(=O)Nc1cc(Cl)ccc1Cl	14.1	-14.8%	-4.1%	0.2%	0.8%	6.7%
CSCCC(c1nc2ccccc2[nH]1)n1c(C)nc2ccccc21 (stereo not drawn)	9.1	.	0.9%	.	.	-5.3%
CCCN(CCC)Cc1c(C(=O)N/N=C/C(C)=C\c2ccco2)nnn1-c1nonc1N	-59.9*	?	20.6µM*	?	20.6µM*	16.4µM*
C=CCNC(=S)N/N=C(\C)c1cccc(OC)c1	-77.2*	0.891µM*	1.16µM*	0.794µM*	1.1%	2.06µM*
Cc1onc(C(=O)NN)c1-c1csc(COc2ccc(Cl)cc2)n1	-24.3	-3.0%	20.6µM*	-35.5%	?	14.6µM*
CCN1CCN(Cc2ccc(NC(=O)c3ccc(C)c(NC(=O)c4nccnc4N)c3)cc2C(F)(F)F)CC1	-92.7*	3.5%	?	19.9%	?	20.6µM*
COc1ccc(C)cc1NC(=O)C1CCN(C(=O)Cc2ccccc2)CC1	-0.7	-14.3%	11.7%	11.0%	-5.6%	-27.8%
COc1ccc(CN2C(=O)CN(S(C)(=O)=O)CC2(C)C(=O)Nc2c(C)cccc2C)cc1OC (stereo not drawn)	-10.4	.	3.7%	.	.	4.0%
O=C(CCn1c(=O)c2ccccc2n(Cc2ccc(F)cc2Cl)c1=O)NCc1ccc2c(c1)OCO2	.	.	-1.4%	.	.	?
Cc1cc(Nc2cccc(O)c2)c2ccccc2n1	.	-2.8%	.	10.6%	-3.4%	.
Cc1ccc(NC(=O)CC(c2ccc(F)cc2)N2Cc3ccccc3C2=O)cc1C (stereo not drawn)	.	.	-14.6%	.	.	-23.8%
COc1ccc(C(=O)NCc2nnc(SC)n2-c2ccccc2C)c(OC)c1OC	.	.	5.9%[9.04 µM]	.	.	-17.4%
Cc1cc(-c2csc(Nc3ccccn3)n2)ccc1F	-57.6*	?	?	1µM*	?	20.6µM*
Cc1ccc2c(c1)c(=O)c1c3n2CCN(C(=O)CCl)C3CC1 (stereo not drawn)	-14.5	-22.0%	25.9µM*	4.2%	?	16.4µM*
